Experimental data as given in PubChem BioAssay AID624054 (National Center for Advancing Translational Sciences (NCATS), 2012).
Calls of active or inactive are those of the source.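 The calls were made as follows: active = IC50 at or below 10 µM; inconclusive = IC50 above 10 µM but below 20 µM; inactive = IC50 of 20 µM or more.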

The compounds below were run against Neuropeptide S receptor (Homo sapiens) (UniProt Q6W5P4) (assay: Robust Characterization of cAMP Signal Transduction for Antagonists of the Neuropeptide S Receptor: SAR). Details: CHO-NPSR cells, NPS-stimulated cAMP, TR-FRET.
Neuropeptide S receptor (Homo sapiens), sequence (Q6W5P4 whole entry, looked up): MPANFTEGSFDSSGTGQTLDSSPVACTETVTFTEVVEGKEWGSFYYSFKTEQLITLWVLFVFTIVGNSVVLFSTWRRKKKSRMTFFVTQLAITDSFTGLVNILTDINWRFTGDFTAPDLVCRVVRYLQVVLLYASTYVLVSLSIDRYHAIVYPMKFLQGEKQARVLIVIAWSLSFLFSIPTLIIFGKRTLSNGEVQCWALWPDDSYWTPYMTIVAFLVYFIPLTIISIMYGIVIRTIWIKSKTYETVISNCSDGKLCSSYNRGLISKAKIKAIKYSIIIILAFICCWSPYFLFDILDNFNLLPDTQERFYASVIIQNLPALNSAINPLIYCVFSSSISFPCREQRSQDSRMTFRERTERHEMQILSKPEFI
Text: Neuropeptide S receptor (NPSR), previously known as GPR154, is a recently de-orphanized G protein coupled receptor. Its endogenous ligand is the 20 amino acids peptide Neuropeptide S (NPS). […] NPS and its receptor are found in various tissues. Specifically they are highly expressed in brain areas that have been implicated in modulation of arousal, stress and anxiety. Central administration of NPS in mice produces an unusual profile of activity by inducing wakefulness and arousal, while at the same time suppressing anxiety. Therefore, NPSR may represent a novel drug target for the treatment of sleep and anxiety disorders. To identify NPSR antagonists, we developed a cell-based cAMP assay. NPS can stimulate the production of cAMP in Chinese hamster ovary cells stably expressing NPS receptor. This change in intracellular cAMP level can be detected by a homogeneous LANCE cAMP assay based on the TR-FRET (time resolved fluorescence resonance energy transfer) between a europium-labeled cAMP tracer complex and a cAMP-specific antibody labeled with Alexa Fluor 647. The europium-labeled cAMP tracer complex is formed by the tight interaction between Biotin-cAMP (b-cAMP) and streptavidin labeled with Europium-W8044 chelate (Eu-SA). Light pulse at 320 nm excites the europium of the cAMP tracer and the energy emitted is transferred to the Alexa molecule bound to the cAMP antibody, generating a TR-FRET signal at 665 nm. Residual energy from the europium will produce a light at 620 nm. The native unlabeled cAMP from cell lysates competes with the europium-cAMP tracer for antibody binding and reversely reduces the emission signal of Alexa by interrupting FRET between the two labeled molecules. Both emission signals from the FRET donor (620 nm) and the acceptor (665 nm) can be detected by a plate reader in the TRF mode. Expression of result in fluorescence ratio (665 nm/620 nm) helps to normalize differences due to cell density and reagent dispensing. This assay was successfully optimized to a 1536-well plate format. Select compounds from the primary screen (AID 1461) were chosen for confirmation based on potency, efficacy, SAR, and activity across other assays in PubChem and at NCGC. Other compounds are analogs of active compounds from the primary screen. […]
A Chinese hamster ovary (CHO) cell line stably expressing the NPS receptor (CHO-NPSR) was obtained from Dr. Heilig lab at NIAAA and maintained in F-12 Kaighn's media (Invitrogen, Carlsbad, CA, 21127) supplemented with 10 % FBS, 100 units/ml penicillin, 100 ug/ml streptomycin and 250 ug/ml geneticin at 37C, 5% CO2 in a humidified atmosphere. […] IC50 values were determined from concentration-response data modeled with the standard Hill equation. […]

IC50, active:
Cc1c(P(=S)(c2ccccc2)c2ccccc2)[n+]2ccccc2n1C/C=C/c1ccccc1 22.1 nM, COc1ccc(C2c3c(ncn(CCN4CCOCC4)c3=N)Oc3ccc4ccccc4c32)cc1OC (centres undefined) 296 nM, O=C1OC(c2ccccc2)(c2ccccc2)N2CCN(C(=O)NCc3ccc(F)cc3)CC12 (centres undefined) 208 nM, CCC(C)(CCN1CCOCC1)N(Cc1cc2ccccc2n(C)c1=O)C(=O)C1CCCCC1 (centres undefined) 17.6 nM
